Test results reported in article PMC7862700, “An all-to-all approach to the identification of sequence-specific readers for epigenetic DNA modifications on cytosine”.

Assays:
Assay in all cases: DAPPL (digital affinity profiling via proximity ligation, sequencing); 10 mM Tris-HCl pH 7.5, 50 mM NaCl, 1 mM DTT, 4% glycerol, room temperature, 30 min; GST-TFs on glutathione beads, 16-mer random dsDNA library, 0.1% formaldehyde crosslink after washing; high values mean tight binding
Conditions in all cases: protein: recombinant; tags: N-terminal GST; dsDNA, one strand shown
GABPA = biological target: T1, GABPA (Homo sapiens, UniProt Q06546 1-454)
T1 sequence: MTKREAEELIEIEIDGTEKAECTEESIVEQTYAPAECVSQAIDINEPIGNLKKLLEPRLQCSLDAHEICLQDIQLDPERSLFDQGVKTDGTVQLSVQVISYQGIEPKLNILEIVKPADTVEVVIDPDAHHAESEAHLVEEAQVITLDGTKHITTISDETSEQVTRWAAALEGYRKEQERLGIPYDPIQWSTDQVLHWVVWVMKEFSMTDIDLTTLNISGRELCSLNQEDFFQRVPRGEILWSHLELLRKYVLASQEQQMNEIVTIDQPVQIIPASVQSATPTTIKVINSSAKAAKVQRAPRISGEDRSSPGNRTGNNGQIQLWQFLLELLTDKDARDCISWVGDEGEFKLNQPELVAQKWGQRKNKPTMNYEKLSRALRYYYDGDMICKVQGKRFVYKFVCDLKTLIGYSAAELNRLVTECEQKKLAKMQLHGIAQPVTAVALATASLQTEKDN
Summary of the method: (§1)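 A tag-only sample was pooled with DNA-barcoded human transcription factors that had been expressed in yeast as GST fusions and captured on glutathione beads. The pools were incubated for 30 min at room temperature with 200 nmole of a random double-stranded 16-mer DNA library in Tris/NaCl/DTT/glycerol buffer, then washed, crosslinked with 0.1% formaldehyde, proximity-ligated (BsaI/T4 ligase, 1 h, 37 °C), PCR-amplified and sequenced on an Illumina NextSeq500. Binding signal is each hexamer's read frequency for a factor divided by its frequency for the tag-only sample.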

ERG = biological target: T2, ERG (Homo sapiens, UniProt P11308 1-479)
T2 sequence: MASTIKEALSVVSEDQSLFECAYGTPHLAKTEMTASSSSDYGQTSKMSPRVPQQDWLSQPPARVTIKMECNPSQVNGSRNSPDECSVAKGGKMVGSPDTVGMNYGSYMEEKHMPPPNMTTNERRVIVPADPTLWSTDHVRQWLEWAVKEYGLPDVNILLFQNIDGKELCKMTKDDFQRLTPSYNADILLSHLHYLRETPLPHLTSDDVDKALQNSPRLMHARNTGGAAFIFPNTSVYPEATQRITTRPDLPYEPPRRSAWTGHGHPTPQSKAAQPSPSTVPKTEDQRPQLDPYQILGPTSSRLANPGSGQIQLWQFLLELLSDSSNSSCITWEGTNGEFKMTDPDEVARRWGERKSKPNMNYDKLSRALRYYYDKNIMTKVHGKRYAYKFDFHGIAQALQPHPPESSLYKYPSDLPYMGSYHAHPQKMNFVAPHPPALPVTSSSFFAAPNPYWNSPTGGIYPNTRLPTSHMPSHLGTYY
Summary of the method: as §1

ELF1 = ELF1 (Homo sapiens, UniProt P32519 1-619)
ELF1, sequence (P32519 whole entry): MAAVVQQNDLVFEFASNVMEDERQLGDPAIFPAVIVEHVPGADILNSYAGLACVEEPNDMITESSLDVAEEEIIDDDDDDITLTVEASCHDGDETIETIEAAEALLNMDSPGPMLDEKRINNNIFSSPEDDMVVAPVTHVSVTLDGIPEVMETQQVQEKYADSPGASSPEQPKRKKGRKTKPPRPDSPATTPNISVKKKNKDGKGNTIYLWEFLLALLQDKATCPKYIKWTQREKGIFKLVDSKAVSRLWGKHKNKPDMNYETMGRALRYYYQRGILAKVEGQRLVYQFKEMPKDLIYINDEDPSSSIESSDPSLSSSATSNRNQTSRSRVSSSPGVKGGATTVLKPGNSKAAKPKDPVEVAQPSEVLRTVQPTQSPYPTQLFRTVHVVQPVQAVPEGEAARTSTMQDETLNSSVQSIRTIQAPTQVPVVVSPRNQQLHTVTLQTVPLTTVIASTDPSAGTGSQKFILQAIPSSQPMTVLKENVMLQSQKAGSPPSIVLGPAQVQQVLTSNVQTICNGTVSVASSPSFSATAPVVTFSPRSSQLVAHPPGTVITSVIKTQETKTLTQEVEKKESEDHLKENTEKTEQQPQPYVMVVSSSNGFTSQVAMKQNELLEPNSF
Summary of the method: as §1

EHF = biological target: T3, EHF (Homo sapiens, UniProt Q9NZC4 1-300)
T3 sequence: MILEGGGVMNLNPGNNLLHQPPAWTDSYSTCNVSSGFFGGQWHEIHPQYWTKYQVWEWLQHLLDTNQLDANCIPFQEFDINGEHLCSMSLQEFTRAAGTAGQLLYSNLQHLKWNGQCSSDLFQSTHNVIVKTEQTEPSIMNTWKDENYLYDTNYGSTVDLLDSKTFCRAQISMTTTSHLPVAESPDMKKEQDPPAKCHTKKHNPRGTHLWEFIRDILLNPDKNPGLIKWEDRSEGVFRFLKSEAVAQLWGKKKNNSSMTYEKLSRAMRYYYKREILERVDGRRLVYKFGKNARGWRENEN
Summary of the method: as §1

SPIB = SPIB (Homo sapiens, UniProt Q01892 1-262)
SPIB, sequence (Q01892 whole entry): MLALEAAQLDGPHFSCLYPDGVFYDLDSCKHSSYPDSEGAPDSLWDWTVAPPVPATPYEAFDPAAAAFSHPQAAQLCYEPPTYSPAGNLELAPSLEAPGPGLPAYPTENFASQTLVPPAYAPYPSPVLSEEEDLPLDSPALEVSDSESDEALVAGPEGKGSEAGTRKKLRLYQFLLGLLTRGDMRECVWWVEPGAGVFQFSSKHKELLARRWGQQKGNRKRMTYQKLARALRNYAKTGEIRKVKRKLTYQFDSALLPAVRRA
Summary of the method: as §1

ETV5 = ETV5 (Homo sapiens, UniProt P41161 1-510)
ETV5, sequence (P41161 whole entry): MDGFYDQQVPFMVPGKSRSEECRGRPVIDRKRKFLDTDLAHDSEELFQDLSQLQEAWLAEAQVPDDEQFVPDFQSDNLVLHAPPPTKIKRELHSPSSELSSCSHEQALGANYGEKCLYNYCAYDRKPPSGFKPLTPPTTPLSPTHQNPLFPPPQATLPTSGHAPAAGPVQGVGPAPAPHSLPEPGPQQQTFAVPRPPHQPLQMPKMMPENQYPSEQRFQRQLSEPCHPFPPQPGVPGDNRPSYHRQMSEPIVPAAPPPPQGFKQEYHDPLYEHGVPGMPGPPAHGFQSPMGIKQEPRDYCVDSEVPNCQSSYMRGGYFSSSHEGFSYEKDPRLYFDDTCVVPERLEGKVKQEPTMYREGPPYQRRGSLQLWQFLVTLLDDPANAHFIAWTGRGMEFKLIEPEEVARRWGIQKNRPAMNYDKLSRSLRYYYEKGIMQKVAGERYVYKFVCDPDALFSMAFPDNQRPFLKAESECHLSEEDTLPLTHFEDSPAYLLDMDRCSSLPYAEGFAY
Summary of the method: as §1

ELF4 = ELF4 (Homo sapiens, UniProt Q99607 1-663)
ELF4, sequence (Q99607 whole entry): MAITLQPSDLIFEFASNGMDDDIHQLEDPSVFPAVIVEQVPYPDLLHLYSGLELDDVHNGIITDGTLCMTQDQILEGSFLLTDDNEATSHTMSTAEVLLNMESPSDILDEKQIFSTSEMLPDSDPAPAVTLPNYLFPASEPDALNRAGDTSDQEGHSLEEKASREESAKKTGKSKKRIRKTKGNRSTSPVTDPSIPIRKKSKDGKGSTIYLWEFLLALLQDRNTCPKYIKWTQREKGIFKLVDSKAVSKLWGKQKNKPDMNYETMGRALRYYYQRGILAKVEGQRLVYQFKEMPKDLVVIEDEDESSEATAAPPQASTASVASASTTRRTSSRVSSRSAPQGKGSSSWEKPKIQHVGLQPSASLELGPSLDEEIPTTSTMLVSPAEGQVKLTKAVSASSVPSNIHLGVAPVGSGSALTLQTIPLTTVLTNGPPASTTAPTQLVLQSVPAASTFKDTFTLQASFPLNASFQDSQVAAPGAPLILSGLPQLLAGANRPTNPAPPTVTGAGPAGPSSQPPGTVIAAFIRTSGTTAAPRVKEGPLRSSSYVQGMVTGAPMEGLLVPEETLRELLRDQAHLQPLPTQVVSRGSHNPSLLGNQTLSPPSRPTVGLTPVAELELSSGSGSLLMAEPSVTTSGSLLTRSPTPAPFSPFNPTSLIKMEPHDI
Summary of the method: as §1

ETV2 = biological target: T4, ETV2 (Homo sapiens, UniProt O00321 1-342)
T4 sequence: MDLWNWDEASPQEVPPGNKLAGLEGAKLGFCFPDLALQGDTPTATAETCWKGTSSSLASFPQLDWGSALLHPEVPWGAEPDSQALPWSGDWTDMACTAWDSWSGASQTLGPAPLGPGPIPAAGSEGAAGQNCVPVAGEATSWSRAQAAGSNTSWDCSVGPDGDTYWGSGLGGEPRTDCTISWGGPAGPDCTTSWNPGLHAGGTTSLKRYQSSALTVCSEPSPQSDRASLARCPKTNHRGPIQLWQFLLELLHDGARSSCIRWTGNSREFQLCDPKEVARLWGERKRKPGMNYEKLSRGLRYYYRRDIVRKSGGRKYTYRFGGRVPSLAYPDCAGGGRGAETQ
Summary of the method: as §1

ETV1 = ETV1 (Homo sapiens, UniProt P50549 1-477)
ETV1, sequence (P50549 whole entry): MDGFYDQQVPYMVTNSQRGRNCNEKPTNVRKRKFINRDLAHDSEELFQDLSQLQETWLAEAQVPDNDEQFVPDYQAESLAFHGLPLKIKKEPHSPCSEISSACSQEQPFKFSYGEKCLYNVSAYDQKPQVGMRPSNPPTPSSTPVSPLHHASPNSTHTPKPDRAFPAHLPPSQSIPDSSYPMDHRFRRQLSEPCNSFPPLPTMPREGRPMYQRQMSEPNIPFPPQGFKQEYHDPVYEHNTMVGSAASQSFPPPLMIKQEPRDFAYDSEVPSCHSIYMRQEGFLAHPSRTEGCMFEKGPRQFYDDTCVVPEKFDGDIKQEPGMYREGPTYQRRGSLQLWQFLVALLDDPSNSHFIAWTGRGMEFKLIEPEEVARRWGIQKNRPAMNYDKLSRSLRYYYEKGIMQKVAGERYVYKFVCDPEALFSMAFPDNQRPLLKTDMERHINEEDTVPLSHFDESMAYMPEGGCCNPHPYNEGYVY
Summary of the method: as §1

ETV3L = biological target: T5, ETV3L (Homo sapiens, UniProt Q6ZN32 1-361)
T5 sequence: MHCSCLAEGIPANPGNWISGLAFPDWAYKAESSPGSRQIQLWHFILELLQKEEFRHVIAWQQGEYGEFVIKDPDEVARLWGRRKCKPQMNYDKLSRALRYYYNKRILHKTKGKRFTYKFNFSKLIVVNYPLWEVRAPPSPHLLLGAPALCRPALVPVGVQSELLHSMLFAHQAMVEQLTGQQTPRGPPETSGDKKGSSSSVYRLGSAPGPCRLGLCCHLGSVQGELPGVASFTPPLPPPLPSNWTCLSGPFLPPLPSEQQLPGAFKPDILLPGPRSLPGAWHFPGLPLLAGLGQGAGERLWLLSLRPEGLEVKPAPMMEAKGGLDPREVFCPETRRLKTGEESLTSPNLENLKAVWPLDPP
Summary of the method: as §1

ETS2 = biological target: T6, ETS2 (Homo sapiens, UniProt P15036 1-469)
T6 sequence: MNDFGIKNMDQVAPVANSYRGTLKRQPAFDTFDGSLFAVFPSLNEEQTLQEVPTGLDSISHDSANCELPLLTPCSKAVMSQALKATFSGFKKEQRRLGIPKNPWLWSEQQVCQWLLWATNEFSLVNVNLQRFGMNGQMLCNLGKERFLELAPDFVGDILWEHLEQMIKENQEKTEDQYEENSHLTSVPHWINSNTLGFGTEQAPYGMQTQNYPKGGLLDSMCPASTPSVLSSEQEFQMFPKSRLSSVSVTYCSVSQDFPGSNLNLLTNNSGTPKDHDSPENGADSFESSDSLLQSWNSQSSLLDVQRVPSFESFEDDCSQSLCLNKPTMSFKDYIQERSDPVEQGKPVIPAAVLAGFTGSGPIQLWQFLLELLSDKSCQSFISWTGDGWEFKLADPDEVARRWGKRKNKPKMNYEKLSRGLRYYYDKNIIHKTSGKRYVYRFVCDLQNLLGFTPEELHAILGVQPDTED
Summary of the method: as §1

ETV7 = biological target: T7, ETV7 (Homo sapiens, UniProt Q9Y603 1-341)
T7 sequence: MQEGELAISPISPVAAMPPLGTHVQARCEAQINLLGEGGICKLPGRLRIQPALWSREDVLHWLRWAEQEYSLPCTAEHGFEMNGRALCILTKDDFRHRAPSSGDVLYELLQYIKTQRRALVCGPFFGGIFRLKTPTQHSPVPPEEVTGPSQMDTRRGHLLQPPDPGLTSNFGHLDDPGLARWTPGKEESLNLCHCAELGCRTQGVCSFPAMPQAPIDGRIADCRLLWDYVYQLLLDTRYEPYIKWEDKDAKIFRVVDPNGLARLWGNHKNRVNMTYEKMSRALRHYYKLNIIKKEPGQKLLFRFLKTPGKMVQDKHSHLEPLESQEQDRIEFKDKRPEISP
Summary of the method: as §1

ELK1 = biological target: T8, ELK1 (Homo sapiens, UniProt P19419 1-428)
T8 sequence: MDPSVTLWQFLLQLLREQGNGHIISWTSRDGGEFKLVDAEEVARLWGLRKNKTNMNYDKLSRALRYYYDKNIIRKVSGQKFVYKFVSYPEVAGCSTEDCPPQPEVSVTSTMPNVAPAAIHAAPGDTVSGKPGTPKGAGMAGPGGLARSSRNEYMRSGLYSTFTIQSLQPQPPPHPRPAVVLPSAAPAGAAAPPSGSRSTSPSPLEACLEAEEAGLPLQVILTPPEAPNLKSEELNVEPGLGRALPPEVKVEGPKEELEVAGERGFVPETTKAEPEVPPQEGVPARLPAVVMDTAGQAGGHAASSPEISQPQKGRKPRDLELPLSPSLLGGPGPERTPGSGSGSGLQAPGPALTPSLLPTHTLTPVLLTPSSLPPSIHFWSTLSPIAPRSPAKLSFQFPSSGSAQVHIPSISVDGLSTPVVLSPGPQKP
Summary of the method: as §1

FEV = biological target: T9, FEV (Homo sapiens, UniProt Q99581 1-238)
T9 sequence: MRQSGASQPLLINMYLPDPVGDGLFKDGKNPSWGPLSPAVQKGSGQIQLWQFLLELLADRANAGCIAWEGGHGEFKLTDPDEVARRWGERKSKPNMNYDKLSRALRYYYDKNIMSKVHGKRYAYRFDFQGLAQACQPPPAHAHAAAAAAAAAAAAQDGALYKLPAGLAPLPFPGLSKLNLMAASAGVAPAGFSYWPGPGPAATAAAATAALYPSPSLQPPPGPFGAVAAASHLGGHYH
Summary of the method: as §1

ETV6 = ETV6 (Homo sapiens, UniProt P41212 1-452)
ETV6, sequence (P41212 whole entry): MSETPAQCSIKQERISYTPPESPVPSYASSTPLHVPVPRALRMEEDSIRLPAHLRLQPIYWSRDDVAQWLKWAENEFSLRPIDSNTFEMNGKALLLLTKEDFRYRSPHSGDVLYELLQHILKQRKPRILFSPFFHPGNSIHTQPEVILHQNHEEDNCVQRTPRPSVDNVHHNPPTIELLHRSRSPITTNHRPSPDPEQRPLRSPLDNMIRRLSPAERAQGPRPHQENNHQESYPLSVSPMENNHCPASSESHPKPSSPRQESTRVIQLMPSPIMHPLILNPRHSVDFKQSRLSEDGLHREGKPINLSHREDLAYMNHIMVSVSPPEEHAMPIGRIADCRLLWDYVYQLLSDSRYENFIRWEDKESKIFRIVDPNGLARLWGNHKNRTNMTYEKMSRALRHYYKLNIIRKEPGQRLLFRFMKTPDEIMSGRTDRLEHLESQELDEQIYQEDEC
Summary of the method: as §1

Sequence | binding signal (GABPA) | binding signal (ERG) | binding signal (ELF1) | binding signal (EHF) | binding signal (SPIB) | binding signal (ETV5) | binding signal (ELF4) | binding signal (ETV2) | binding signal (ETV1) | binding signal (ETV3L) | binding signal (ETS2) | binding signal (ETV7) | binding signal (ELK1) | binding signal (FEV) | binding signal (ETV6)
AGAAAA | 1.03 fold enrichment (6-mer frequency, TF over GST control) | 1.02 fold enrichment (6-mer frequency, TF over GST control) | 1.02 fold enrichment (6-mer frequency, TF over GST control) | 1.02 fold enrichment (6-mer frequency, TF over GST control) | 1.08 fold enrichment (6-mer frequency, TF over GST control) | 1.02 fold enrichment (6-mer frequency, TF over GST control) | 1.04 fold enrichment (6-mer frequency, TF over GST control) | 1.1 fold enrichment (6-mer frequency, TF over GST control) | 1.05 fold enrichment (6-mer frequency, TF over GST control) | 1 fold enrichment (6-mer frequency, TF over GST control) | 1.09 fold enrichment (6-mer frequency, TF over GST control) | 1.04 fold enrichment (6-mer frequency, TF over GST control) |  |  | 
TGGCGA | 1.01 fold enrichment (6-mer frequency, TF over GST control) | 1.02 fold enrichment (6-mer frequency, TF over GST control) |  | 1.01 fold enrichment (6-mer frequency, TF over GST control) |  | 1.01 fold enrichment (6-mer frequency, TF over GST control) |  |  |  |  | 1.06 fold enrichment (6-mer frequency, TF over GST control) | 1.07 fold enrichment (6-mer frequency, TF over GST control) | 1.02 fold enrichment (6-mer frequency, TF over GST control) | 1.02 fold enrichment (6-mer frequency, TF over GST control) | 1.03 fold enrichment (6-mer frequency, TF over GST control)
